Active and inactive are the calls of the source. The calls were made as follows: active = hit-call score of the fitted dose curve at least 0.9, where 1 is the maximum; inactive = score below 0.9.

Common to all, as to details: mRNA level, 48 h; actives raise or lower the signal
Read-out in test [1]: Interleukin 6 Receptor (IL6R), IL6R (gene 3570)
Briefly: LTEA_HepaRG_IL6R: Life Technologies and Expression Analysis (LTEA) Assay for Interleukin 6 Receptor (IL6R) using HepaRG (AID 2283510).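 As to AC50: differentiated human HepaRG liver cells in serum-free induction medium; TaqMan qRT-PCR signal normalized to ACTB GAPDH and POLR2A housekeeping genes.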 In outline: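 Concentration-response in human liver HepaRG cells: eight concentrations from 100 uM downward by half-logs, 48 h exposure, 0.5% DMSO vehicle. IL6R mRNA change measured by qRT-PCR and fitted in both directions relative to vehicle.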

Read-out in test [2]: Potassium channel subfamily K member 1 (KCNK1), KCNK1 (gene 3775)
Put plainly: LTEA_HepaRG_KCNK1: Life Technologies and Expression Analysis (LTEA) Assay for Potassium channel subfamily K member 1 (KCNK1) using HepaRG (AID 2283511). In outline: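 Gain or loss of KCNK1 mRNA is the read-out, quantified by qRT-PCR against three housekeeping genes after 48 h chemical treatment of human HepaRG liver cells. Concentrations ran from 100 uM downward in half-log steps, vehicle 0.5% DMSO.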

Read-out in test [3]: Keratin 19 (KRT19), KRT19 (gene 3880)
Briefly: LTEA_HepaRG_KRT19: Life Technologies and Expression Analysis (LTEA) Assay for Keratin 19 (KRT19) using HepaRG (AID 2283512). The gist of the method:
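Readout is qRT-PCR of KRT19 mRNA, normalized to ACTB, GAPDH and POLR2A, from HepaRG cells treated 48 h with eight-point half-log dilutions topping at 100 uM. Activity in either direction is scored relative to 0.5% DMSO vehicle.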

Read-out in test [4]: Lipase C (LIPC), LIPC (gene 3990)
Put plainly: LTEA_HepaRG_LIPC: Life Technologies and Expression Analysis (LTEA) Assay for Lipase C (LIPC) using HepaRG (AID 2283514). The gist of the method: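 Read-out is LIPC transcript level by TaqMan qRT-PCR, normalized to three housekeeping genes, after 48 h chemical treatment of human HepaRG liver cells. Curves span eight concentrations topping at 100 uM; activity in either direction scored relative to 0.5% DMSO.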

Read-out in test [5]: Lipoprotein lipase (LPL), LPL (gene 4023)
Put plainly: LTEA_HepaRG_LPL: Life Technologies and Expression Analysis (LTEA) Assay for Lipoprotein lipase (LPL) using HepaRG (AID 2283515). The gist of the method:
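Read-out is LPL transcript level by qRT-PCR, normalized to three housekeeping genes and fitted bidirectionally against the DMSO control. Human HepaRG cells received chemicals for 48 h at up to 100 uM.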

Read-out in test [6]: MicroRNA 122 (MIR122), gene 406906
Put plainly: LTEA_HepaRG_MIR122: Life Technologies and Expression Analysis (LTEA) Assay for MicroRNA 122 (MIR122) using HepaRG (AID 2283516). Also: the transcript read is the microRNA miR-122. In outline: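 HepaRG, 48 h exposure, 8-pt half-log from 100 uM, 0.5% DMSO; TaqMan qRT-PCR; bidirectional fit vs DMSO.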

Read-out in test [7]: matrix metalloproteinase-10 (MMP10), MMP10 (gene 4319)
Put plainly: LTEA_HepaRG_MMP10: Life Technologies and Expression Analysis (LTEA) Assay for matrix metalloproteinase-10 (MMP10) using HepaRG (AID 2283517). The gist of the method:
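Gain or loss of MMP10 mRNA is fitted relative to the 0.5% DMSO vehicle. The human hepatic line HepaRG receives a 48-hour serum-free exposure, in duplicate, with a maximum concentration of 100 uM.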

Read-out in another test: MYC, MYC (gene 4609)
Briefly: LTEA_HepaRG_MYC: Life Technologies and Expression Analysis (LTEA) Assay for MYC using HepaRG (AID 2283518). In outline: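 Expression changes were scored by TaqMan qRT-PCR with ACTB, GAPDH and POLR2A normalization. Cultures in serum-free induction medium received duplicate 8-point concentration series, highest 100 uM, for 48 h; DMSO (0.5%) served as baseline.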

Read-out in test [8]: matrix metalloproteinase-3 (MMP3), MMP3 (gene 4314)
Briefly: LTEA_HepaRG_MMP3: Life Technologies and Expression Analysis (LTEA) Assay for matrix metalloproteinase-3 (MMP3) using HepaRG (AID 2283519). The gist of the method: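 HepaRG, human; 48 h dosing, 8 conc. (max 100 uM, half-log), duplicate, 0.5% DMSO. Readout: MMP3 transcript by Fluidigm TaqMan qRT-PCR, ACTB/GAPDH/POLR2A-normalised. Gain or loss fitted vs DMSO.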

Read-out in test [9]: Protein phosphatase 2A (PPP2R4), PTPA (gene 5524)
Briefly: LTEA_HepaRG_PPP2R4: Life Technologies and Expression Analysis (LTEA) Assay for Protein phosphatase 2A (PPP2R4) using HepaRG (AID 2283522). The gist of the method: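 Gene-expression endpoint in HepaRG hepatic cells: 48 h treatment across eight half-log concentrations up to 100 uM in 0.5% DMSO. PPP2R4 mRNA by qRT-PCR, normalized to three endogenous control genes.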

Read-out in test [10]: Phosphatase and tensin (PTEN), PTEN (gene 5728)
Put plainly: LTEA_HepaRG_PTEN: Life Technologies and Expression Analysis (LTEA) Assay for Phosphatase and tensin (PTEN) using HepaRG (AID 2283523). In outline:
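Read-out is PTEN transcript level by multiplexed TaqMan qRT-PCR after 48 h chemical treatment of human HepaRG cultures in serum-free induction medium. Concentrations spanned 100 uM downward in half-log steps, 0.5% DMSO throughout; activity fitted in both directions against vehicle.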

Read-out in test [11]: solute carrier (SLC22A1), SLC22A1 (gene 6580)
Briefly: LTEA_HepaRG_SLC22A1: Life Technologies and Expression Analysis (LTEA) Assay for solute carrier (SLC22A1) using HepaRG (AID 2283524).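 As to AC50: differentiated human HepaRG liver cells in serum-free induction medium.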 The gist of the method: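 HepaRG (human liver line), 48 h dosing in serum-free induction medium; 8 conc., half-log down from 100 uM, 0.5% DMSO vehicle, duplicates. Endpoint: SLC22A1 mRNA, qRT-PCR, housekeeping-normalized; gain/loss fit vs DMSO.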

Read-out in test [12]: NAD(P)H dehydrogenase [quinone] 1 (NQO1), NQO1 (gene 1728)
Briefly: LTEA_HepaRG_NQO1: Life Technologies and Expression Analysis (LTEA) Assay for NAD(P)H dehydrogenase [quinone] 1 (NQO1) using HepaRG (AID 2283526). The gist of the method: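 Human HepaRG hepatic cells received chemicals for 48 h in serum-free induction medium with 0.5% DMSO, up to 100 uM. Expression was assessed by TaqMan qRT-PCR against housekeeping controls and fitted bidirectionally against DMSO.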

Read-out in test [13]: Nuclear factor erythroid 2-related factor 2 (Homo sapiens) (UniProt Q16236)
Briefly: LTEA_HepaRG_NFE2L2: Life Technologies and Expression Analysis (LTEA) Assay for Nuclear factor erythroid 2-related factor 2 (NFE2L2) Transcription Factor using HepaRG (AID 2283527). In outline: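 Transcript level of NFE2L2 is the read-out, measured by microfluidic TaqMan qRT-PCR and normalized to three housekeeping genes. Human HepaRG cultures received test chemical for 48 h at up to 100 uM in half-log steps. Gain or loss of signal is fitted relative to 0.5% DMSO.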

Read-out in test [14]: succinate dehydrogenase complex iron sulfur subunit B (SDHB), SDHB (gene 6390)
Put plainly: LTEA_HepaRG_SDHB: Life Technologies and Expression Analysis (LTEA) Assay for succinate dehydrogenase complex iron sulfur subunit B (SDHB) using HepaRG (AID 2283528). The gist of the method:
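SDHB transcript level read by TaqMan qRT-PCR, housekeeping-normalised (ACTB, GAPDH, POLR2A), after 48 h chemical treatment of plated HepaRG cells; eight concentrations top 100 uM, half-log steps, 0.5% DMSO, duplicates; fitted both directions against DMSO.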

Read-out in test [15]: Signal transducer and activator of transcription 3 (Homo sapiens) (UniProt P40763)
Briefly: LTEA_HepaRG_STAT3: Life Technologies and Expression Analysis (LTEA) Assay for Signal transducer and activator of transcription (STAT3) using HepaRG (AID 2283529). The gist of the method: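 Read-out is STAT3 mRNA level by qRT-PCR, normalized to three housekeeping genes, in human HepaRG liver cells treated for 48 h. Concentrations ran from 100 uM downward in half-log steps; curves were fitted for gain or loss relative to 0.5% DMSO.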

Read-out in test [16]: Pyruvate Dehydrogenase Kinase 4 (PDK4), PDK4 (gene 5166)
Briefly: LTEA_HepaRG_PDK4: Life Technologies and Expression Analysis (LTEA) Assay for Pyruvate Dehydrogenase Kinase 4 (PDK4) using HepaRG (AID 2283525). In outline:
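In this multiplexed human HepaRG expression assay, cells are treated 48 h with test chemicals across an eight-point range starting at 100 uM. PDK4 mRNA changes, normalized to ACTB/GAPDH/POLR2A, are fitted in both directions relative to vehicle.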

Read-out in test [17]: Nuclear factor NF-kappa-B p105 subunit (Homo sapiens) (UniProt P19838)
Briefly: LTEA_HepaRG_NFKB1: Life Technologies and Expression Analysis (LTEA) Assay for Nuclear Factor Kappa B Subunit 1 (NFKB1) using HepaRG (AID 2283521).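 Also: differentiated human HepaRG liver cells in serum-free induction medium.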 The gist of the method:
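NFKB1 transcript was measured by TaqMan qRT-PCR on Fluidigm arrays, normalised to three housekeeping genes and fitted in both directions against 0.5% DMSO. HepaRG cells were dosed in duplicate for 48 h in serum-free induction medium, eight half-log steps from 100 uM.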

Chain of Nuclear factor erythroid 2-related factor 2 (Homo sapiens) (Q16236 whole entry, looked up): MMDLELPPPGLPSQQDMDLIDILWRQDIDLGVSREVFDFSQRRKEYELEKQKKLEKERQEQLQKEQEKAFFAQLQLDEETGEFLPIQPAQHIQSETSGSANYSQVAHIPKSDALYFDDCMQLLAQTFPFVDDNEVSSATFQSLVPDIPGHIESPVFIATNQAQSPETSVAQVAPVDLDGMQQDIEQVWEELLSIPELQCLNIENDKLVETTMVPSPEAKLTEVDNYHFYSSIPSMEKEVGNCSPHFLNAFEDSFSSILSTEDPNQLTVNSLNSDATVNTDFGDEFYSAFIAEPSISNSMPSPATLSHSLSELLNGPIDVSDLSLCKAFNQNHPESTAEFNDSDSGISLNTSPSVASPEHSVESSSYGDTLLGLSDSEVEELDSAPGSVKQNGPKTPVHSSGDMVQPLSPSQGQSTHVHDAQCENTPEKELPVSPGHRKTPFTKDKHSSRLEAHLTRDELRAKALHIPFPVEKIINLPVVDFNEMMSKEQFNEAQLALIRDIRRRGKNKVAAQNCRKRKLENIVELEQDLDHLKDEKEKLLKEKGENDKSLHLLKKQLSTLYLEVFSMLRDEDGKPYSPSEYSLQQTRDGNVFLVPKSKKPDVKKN
Chain of Signal transducer and activator of transcription 3 (Homo sapiens) (P40763 whole entry, looked up): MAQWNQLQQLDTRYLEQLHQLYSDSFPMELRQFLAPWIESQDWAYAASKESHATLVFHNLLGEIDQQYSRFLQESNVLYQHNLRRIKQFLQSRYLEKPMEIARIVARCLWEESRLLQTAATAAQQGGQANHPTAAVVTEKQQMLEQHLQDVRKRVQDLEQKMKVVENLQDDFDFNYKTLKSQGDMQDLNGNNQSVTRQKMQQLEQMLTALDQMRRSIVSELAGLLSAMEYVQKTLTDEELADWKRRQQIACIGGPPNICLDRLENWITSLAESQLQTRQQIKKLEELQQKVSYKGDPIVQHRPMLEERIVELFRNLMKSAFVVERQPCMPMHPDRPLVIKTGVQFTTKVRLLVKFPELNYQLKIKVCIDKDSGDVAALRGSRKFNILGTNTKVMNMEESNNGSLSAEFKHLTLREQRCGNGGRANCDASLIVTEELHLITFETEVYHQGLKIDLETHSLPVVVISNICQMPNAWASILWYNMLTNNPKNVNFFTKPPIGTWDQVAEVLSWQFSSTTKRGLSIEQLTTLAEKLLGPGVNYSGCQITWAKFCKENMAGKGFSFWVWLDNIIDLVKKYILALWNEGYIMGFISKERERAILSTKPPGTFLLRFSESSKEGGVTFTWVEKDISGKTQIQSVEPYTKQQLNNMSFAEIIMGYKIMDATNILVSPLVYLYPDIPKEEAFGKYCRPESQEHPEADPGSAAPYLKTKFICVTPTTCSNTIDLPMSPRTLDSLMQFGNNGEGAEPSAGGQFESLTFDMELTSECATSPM
Chain of Nuclear factor NF-kappa-B p105 subunit (Homo sapiens) (P19838 whole entry, looked up): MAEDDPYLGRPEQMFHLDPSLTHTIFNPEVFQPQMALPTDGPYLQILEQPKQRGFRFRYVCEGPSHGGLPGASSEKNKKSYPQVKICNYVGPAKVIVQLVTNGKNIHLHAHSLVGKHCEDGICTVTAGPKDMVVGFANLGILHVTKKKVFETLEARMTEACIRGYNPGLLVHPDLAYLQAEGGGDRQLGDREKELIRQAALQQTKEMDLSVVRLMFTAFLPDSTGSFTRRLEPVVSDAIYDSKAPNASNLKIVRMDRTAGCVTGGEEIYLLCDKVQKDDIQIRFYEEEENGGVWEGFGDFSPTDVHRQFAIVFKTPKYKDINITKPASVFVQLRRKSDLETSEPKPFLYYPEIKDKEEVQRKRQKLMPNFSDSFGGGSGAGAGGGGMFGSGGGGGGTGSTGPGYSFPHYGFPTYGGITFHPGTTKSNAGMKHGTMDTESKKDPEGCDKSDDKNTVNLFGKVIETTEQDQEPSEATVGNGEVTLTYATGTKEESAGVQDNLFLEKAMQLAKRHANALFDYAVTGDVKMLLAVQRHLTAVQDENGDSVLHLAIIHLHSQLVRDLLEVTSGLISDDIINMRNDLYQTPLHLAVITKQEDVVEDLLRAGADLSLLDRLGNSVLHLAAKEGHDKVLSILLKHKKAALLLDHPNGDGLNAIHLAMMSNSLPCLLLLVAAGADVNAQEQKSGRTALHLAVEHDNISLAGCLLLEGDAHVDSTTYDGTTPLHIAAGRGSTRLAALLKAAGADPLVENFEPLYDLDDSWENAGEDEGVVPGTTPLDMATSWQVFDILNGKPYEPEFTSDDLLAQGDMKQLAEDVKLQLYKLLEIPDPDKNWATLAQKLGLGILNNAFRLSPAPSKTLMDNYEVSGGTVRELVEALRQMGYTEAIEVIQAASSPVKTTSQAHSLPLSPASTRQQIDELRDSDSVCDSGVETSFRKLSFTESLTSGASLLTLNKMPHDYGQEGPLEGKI

For orientation: AC50 means the concentration at which the activity in the assay is half-maximal. As to `CC(C)(C)C(O)/C(=C\c1ccc(Cl)cc1Cl)n1cncn1` (configuration not stated), the concentration at half-maximal activity (AC50) in test [1] was 50 µM (active); in [2], 71.6 µM (active); in [4], 21.5 µM (active); in [5] it was 12.4 µM (active); in test [9], 85.9 µM (active); in test [10], 79.1 µM (active). The AC50 in [11] was 21 µM (active); in test [13], 75.3 µM (active). In addition, the outcome was “inactive” in test [3]; “inactive” in [6]; “inactive” in test [7]; “inactive” with MYC, MYC (gene 4609); “inactive” in [8]; “inactive” in test [12]. Also, the molecule was called inactive in [14] and in test [15].
`CNC(=O)Oc1cccc(N=CN(C)C)c1`: the result in [1], in [2], in test [3], in test [4], in test [5] and in test [6] was inactive. For the same molecule, the outcome in [7] is “inactive”; in the test with MYC, MYC (gene 4609) it was “inactive”; in test [8] it was “inactive”; in test [9], “inactive”; in test [10], “inactive”; in test [11] it was “inactive”. Moreover, the call in test [12], in test [13], in test [14] and in test [15] was inactive.
In the case of `O=C(O)COc1ccc(Cl)cc1Cl`, the result in [1], in test [2], in test [3], in test [4], in test [6] and in test [7] was inactive. Besides, the outcome with MYC, MYC (gene 4609) is “inactive”; in [8] it was “inactive”; in [9] it was “inactive”; in test [10] it was “inactive”; in test [11], “inactive”; in [12], “inactive”. Moreover, the outcome in test [13], in test [14] and in [15] was inactive. For the same molecule, the AC50 in [16] is 38.5 µM (active).
`Clc1ccccc1-c1nnc(-c2ccccc2Cl)nn1`: the molecule was classed as inactive in [1], in test [2], in [4], in test [5], in test [6] and in [7]. The outcome with MYC, MYC (gene 4609) is “inactive”; in test [8], “inactive”; in test [9] it was “inactive”; in test [10], “inactive”; in test [12], “inactive”; in test [13], “inactive”. The outcome in [14] and in test [15] was inactive. The results for the half-maximal activity concentration (AC50) in [3] and in test [11] were 21.5 µM (active) and 50 µM (active), respectively.
Consider `O=[N+]([O-])/N=C1\NCCN1Cc1ccc(Cl)nc1`, for which the AC50 in test [1] is 39 µM (active); in test [4] it was 36.4 µM (active); in test [5] it was 33 µM (active); in test [6] it was 23.9 µM (active); in test [9], 24.3 µM (active); in [11], 50 µM (active). Besides, the AC50 in [12] is 29.1 µM (active); in [13] it was 18.9 µM (active); in test [14], 25.8 µM (active); in test [15] it was 20.1 µM (active). In addition, the outcome in test [2] is “inactive”; in [3] it was “inactive”; in test [7], “inactive”; with MYC, MYC (gene 4609) it was “inactive”; in test [8], “inactive”; in test [10], “inactive”.
In the case of `COc1nn(CSP(=S)(OC)OC)c(=O)s1`, the result in [1], in [2], in test [3], in test [4], in test [5] and in test [6] was inactive. Moreover, the outcome was “inactive” in test [7]; “inactive” in the test with MYC, MYC (gene 4609); “inactive” in test [8]; “inactive” in test [17]; “inactive” in test [9]; “inactive” in test [10]. The result in [11], in [12], in [13], in test [14] and in test [15] was inactive.
